Only some compounds are listed: those with a hit (about 1.9% of all), similar ones and a draw of the others.
CR mimetic SO: lowers age-related superoxide in aged yeast cells; superoxide response (% of plate mean), % at 10 µM; 0.18% of 330,000 active; S. cerevisiae aged cells, superoxide DHE fluorescence; stronger effect = lower value; AID 2690;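 active = superoxide response under a set limit, about three screen SD below normal, cut at about 65% in these data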;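 note: yeast aged for seven days with compound at 30 °C before DHE staining; 100% = average MFI of all compound-treated wells on the plate with controls excluded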
GLD-1 RNA inh: GLD-1-TGE RNA interaction inhibition (C. elegans); purified GLD-1 + fluorescein TGE RNA, fluorescence polarization; Q17339; 0.44% of 320,000 active; inhibition, % at 5.96 µM;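 active = percent inhibition above a per-plate cutoff, the plate mean of test compounds plus 3 SD, cut at about 30% in these data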;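 note: 0% = DMSO wells with GLD-1 and probe and 100% = wells lacking GLD-1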
BCLXL inh: Bcl-xL (human) inhibition; Q07817; inhibition, % at 10.9 µM; 0.7% of 320,000 active; AID 2129; GST-Bcl-xL / FITC-Bim BH3 peptide fluorescence polarization;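 active = inhibition above the mean of all tested compounds plus 3 SD, cutoff set per campaign, cut at about 30% in these data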;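 note: 0% = DMSO wells and 100% = unlabeled Bim-BH3 peptide competitor; inhibitors lower millipolarization by displacing the labeled peptide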
MEX-5 binding: C. elegans MEX-5 TCR-2 RNA binding activity; Q9XUB2; MEX-5/FITC-TCR2 RNA binding, fluorescence polarization; stronger effect = lower value; activity score (negative = inhibition of binding), % at 10 µM; 0.38% of 300,000 active; AID 1832;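 active = inhibition past about -25% in most replicates, and total fluorescence under double the plate's negative control median, limit read from the data; inconclusive = replicates evenly split on the limit, or fluorescence at least double controls; inactive = too little inhibition in most replicates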;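 note: 0% = DMSO and -100% = 5 µM competing unlabeled TCR2 RNA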
LANA-H2A inh: blocks KSHV LANA binding to histone H2A/H2B. AID 2629. inhibition, % (no concentration beside the values). 0.6% of 320,000 active. cell-free LANA-H2A/H2B peptide, fluorescence polarization; in the data active = inhibition mostly above about 10%, no sharp cut-off; inactive = mostly below about 6.7%
MCL1-BIM inh: inhibitors of human MCL1 binding to BIM-BH3 peptide. Q07820. GST-MCL1 / FITC-Bim-BH3 fluorescence polarization. inhibition, % at 10.9 µM. 0.68% of 320,000 active. AID 2057;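 active = inhibition above the mean inhibition of all tested compounds plus 3 SD, set per campaign, cut at about 40% in these data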;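 note: 0% = DMSO wells and 100% = unlabeled Bim-BH3 peptide control; higher means more loss of mP so more displacement of Bim peptide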
GLD1 RNA confirm: GLD-1 TGE RNA interaction inhibition, confirmation. inhibition, % at 5.96 µM. 10% of 550 active. shares compounds with GLD-1 RNA inh. GLD-1/FL-TGE RNA fluorescence polarization, biochemical. AID 2459;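 active = average inhibition across triplicates above the hit cutoff set in the primary screen, cut at about 32% in these data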;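 note: 0% = GLD-1 with RNA probe and DMSO and 100% = wells lacking GLD-1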
Starred values were filed as active, the others as inactive; ? = inconclusive; / = no result given.

SMILES	CR mimetic SO	GLD-1 RNA inh	BCLXL inh	MEX-5 binding	LANA-H2A inh	MCL1-BIM inh	GLD1 RNA confirm
CCN1CCN(C(=O)C(C)Nc2cc(Cl)c(OC)cc2OC)CC1 (stereo unspecified)	96	36*	53*	-17	0	48*	26
Cc1ccc(C2=Nc3ccccc3NC(C)(c3ccc(C)o3)C2)o1 (stereo unspecified)	93	44*	40*	0	1	36	-2
CC1CC(C)CN(C(=S)Nc2ccc(SC(F)F)cc2)C1 (stereo unspecified)	102	43*	3	0	2	0	4
C=CC[C@@H](CC(=O)NCCO)C(=O)NC[C@H](OC(=O)[C@@H](CC=C)Cc1ccc(F)cc1)c1ccccc1	110	2	/	/	4	/	/
C/C(=N\NC(N)=O)C1CC(Cc2ccccc2)C(=O)O1 (stereo unspecified)	101	/	/	1	10	/	/
Cc1[nH]c2ccccc2c1C(=O)C(C)OC(=O)c1ccccc1NCCO (stereo unspecified)	108	45*	4	2	-10	-1	-1
CC1CCN(c2oc(-c3ccc(F)cc3)nc2C#N)CC1	100	34*	2	2	2	11	-1
CCN(C[C@H]1N[C@@](Cc2ccccc2)(C(=O)OC)[C@H]2C(=O)N(C)C(=O)[C@@H]12)C(C)=O	111	-1	/	/	/	/	/
Cc1ccccc1C(=O)Nc1ccnn1C1CCN(Cc2cnn(C)c2)CC1	99	0	6	-1	5	4	/
O=C(O)c1ccccc1C(=O)Nc1ccc(-c2csc(-c3ccccc3)n2)cc1	105	94*	-1	-3	-3	-4	-1
N#C/C(C(=O)N1CCOCC1)=c1/s/c(=C\c2ccccn2)c(=O)n1-c1ccccc1	99	33*	43*	-7	-1	43*	6
O=C(NCC1CCCO1)c1ccc(Br)c(S(=O)(=O)N2CCOCC2)c1 (stereo unspecified)	101	-1	1	/	-4	9	/
Cc1ccc(-c2csc(N3CCN(CCCn4c(C(F)(F)F)nc5ccccc54)CC3)n2)cc1	98	40*	3	0	-4	1	-1
CC(C)=CCc1cc([C@@H]2CC(=O)c3ccc(O)c(CC=C(C)C)c3O2)ccc1O	93	43*	2	-3	1	1	-6
CCN1C=C(Cc2ccc(F)cc2)C2=C(C1)C(c1ccc(F)cc1)C(C#N)=C(N)O2 (stereo unspecified)	95	41*	10	-1	-1	8	5
CC(=O)Nc1ccc(SCC(=O)Nc2ccccc2N2CCOCC2)cc1	115	-4	/	/	-2	/	/
CC1CCCN(S(=O)(=O)c2ccc(C(=O)Nc3nnc(-c4ccco4)o3)cc2)C1 (stereo unspecified)	81	2	6	-3	4	10	/
CCOc1ccc(C(=O)n2cnnc2N)cc1	104	35*	-1	-1	-8	-8	4
O=C(NNC(=O)c1cccc(-n2cccc2)c1)c1ccccc1	101	4	2	/	-6	4	/
CC1=NN(c2ccc(Cl)c(C(=O)O)c2)C(=O)C1	108	3	5	-2	-1	3	/
O=C(CSc1nnc(-c2ccncc2)n1CC1CCCO1)Nc1cccc(O)c1 (stereo unspecified)	96	7	-4	3	1	-2	/
COc1ccc(CCC(=O)Nc2cccc(Cl)c2)cc1	109	6	3	?	-1	1	/
O=C(OC(C(=O)Nc1ccc(Cl)c(C(F)(F)F)c1)c1ccccc1)C1=COCCO1 (stereo unspecified)	82	45*	3	-1	-2	5	5
CC(C)(C)CN1CCN(Cc2cccnc2)CC1CCO (stereo unspecified)	99	10	-3	0	-5	-1	/
CC(=O)c1cccc(S(=O)(=O)N2CCN(CCOc3ccccc3)CC2)c1	94	3	7	/	3	11	/
COc1cc(/C=C(\CCC(=O)O)c2nc3ccccc3s2)ccc1OCC(=O)Nc1c(Cl)cccc1Cl	112	9	/	/	1	/	/
